# Laboratory results as given in the supplement of paper PMC10037445.
# In all, about 2,900 compounds were measured (“NF-kB SEAP reporter activity, fold change vs agonist alone”: median about 0.99, highest 2% from about 2.6 on). This excerpt belongs to a sample that is enriched for the highest values.
# Experiments:
# RAW-Dual [1] = assay: NF-kB SEAP reporter activity, fold change vs agonist alone; cytotoxicity flag (confluency mask): not cytotoxic; higher = enhanced NF-kB activity
# Method in brief: (§1)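 Cytotoxic wells were those whose IncuCyte confluency was below 70% of agonist controls in both mask sets. The cells were RAW-Dual macrophages at 50,000 cells/well in DMEM on 384-well plates, dosed with 50 nL of library stock by pin tool, stimulated with a PRR agonist 1 h later, and kept at 37 °C, 5% CO2 for 20 hours. IRF and NF-κB reporter activity, as fold change over agonist-alone wells, came from supernatant read by QuantiLuc luminescence and QuantiBlue absorbance, respectively.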
# RAW-Dual [2] = assay: NF-kB SEAP reporter activity, fold change vs agonist alone; higher = enhanced NF-kB activity; details: library stock concentration (final ~1000-fold dilution): 10 mM
# Method in brief: as §1
# RAW-Dual [3] = assay: NF-kB SEAP reporter activity, fold change vs agonist alone; cytotoxicity flag (confluency mask): cytotoxic (confluency <70% of control); higher = enhanced NF-kB activity
# Method in brief: as §1
# [4] = agonist: ODN 1826 (TLR9) 0.5 ug/mL
# [5] = agonist: Pam2CSK4 (TLR2/6) 0.1 ug/mL
# [6] = agonist: Pam3CSK4 (TLR2/1) 0.1 ug/mL
# [7] = cytotoxicity flag (confluency mask): not cytotoxic, agonist: Imiquimod (TLR7) […]
# [8] = cytotoxicity flag (confluency mask): not cytotoxic, agonist: MPLA (TLR4) […]
smiles,measurement,setting,value
CC(C)=CCCC(C)(OC1OC(CO)C(O)C(O)C1O)C1CCC2(C)C1C(O)CC1C3(C)CCC(OC4OC(CO)C(O)C(O)C4OC4OC(CO)C(O)C(O)C4O)C(C)(C)C3CCC12C (stereo unspecified) (library stock concentration (final ~1000-fold dilution): 10 mM),NF-kB SEAP reporter activity,RAW-Dual [1]; agonist: LPS (TLR4) 0.1 ug/mL,0.838
same,NF-kB SEAP reporter activity,RAW-Dual [1]; [4],1.11
same,NF-kB SEAP reporter activity,RAW-Dual [1]; [5],0.899
same,NF-kB SEAP reporter activity,RAW-Dual [1]; [6],1.02
CC(C)=CCCC(C)(OC1OC(CO)C(O)C(O)C1O)C1CCC2(C)C1C(O)CC1C3(C)CCC(OC4OC(CO)C(O)C(O)C4OC4OC(CO)C(O)C(O)C4O)C(C)(C)C3CCC12C (stereo unspecified),NF-kB SEAP reporter activity,RAW-Dual [2]; [7],1.01
same,NF-kB SEAP reporter activity,RAW-Dual [2]; [8],1.02
CCCC(Nc1nc(-c2ccc(NC(=O)NCC)c(OC)c2)ncc1C)c1cccnc1 (stereo unspecified),NF-kB SEAP reporter activity,RAW-Dual [2]; [7],2.63
same,NF-kB SEAP reporter activity,RAW-Dual [2]; [8],2.57
CCCC(Nc1nc(-c2ccc(NC(=O)NCC)c(OC)c2)ncc1C)c1cccnc1 (stereo unspecified) (library stock concentration (final ~1000-fold dilution): 10 mM),NF-kB SEAP reporter activity,RAW-Dual [1]; agonist: LPS (TLR4) 0.1 ug/mL,5.93
same,NF-kB SEAP reporter activity,RAW-Dual [1]; [4],3.66
same,NF-kB SEAP reporter activity,RAW-Dual [1]; [5],2.2
same,NF-kB SEAP reporter activity,RAW-Dual [1]; [6],2.92
O=C(/C=C/c1ccc(O)c(O)c1/C=C/c1ccc(O)c(O)c1)OC(Cc1ccc(O)c(O)c1)C(=O)O (stereo unspecified),NF-kB SEAP reporter activity,RAW-Dual [2]; [7],0.405
same,NF-kB SEAP reporter activity,RAW-Dual [2]; [8],0.891
O=C(/C=C/c1ccc(O)c(O)c1/C=C/c1ccc(O)c(O)c1)OC(Cc1ccc(O)c(O)c1)C(=O)O (stereo unspecified) (library stock concentration (final ~1000-fold dilution): 10 mM),NF-kB SEAP reporter activity,RAW-Dual [1]; agonist: LPS (TLR4) 0.1 ug/mL,1.09
same,NF-kB SEAP reporter activity,RAW-Dual [1]; [4],0.836
same,NF-kB SEAP reporter activity,RAW-Dual [1]; [5],0.837
same,NF-kB SEAP reporter activity,RAW-Dual [1]; [6],0.289
CCn1c2ccccc2c2cc(-n3nncc3-c3ccccc3)ccc21 (library stock concentration (final ~1000-fold dilution): 10 mM),NF-kB SEAP reporter activity,RAW-Dual [1]; agonist: LPS (TLR4) 0.1 ug/mL,3.15
same,NF-kB SEAP reporter activity,RAW-Dual [1]; [4],1.82
same,NF-kB SEAP reporter activity,RAW-Dual [1]; [5],1.81
same,NF-kB SEAP reporter activity,RAW-Dual [1]; [6],2.79
CCn1c2ccccc2c2cc(CNCc3ccccc3OC)ccc21.Cl (library stock concentration (final ~1000-fold dilution): 10 mM),NF-kB SEAP reporter activity,RAW-Dual [3]; agonist: LPS (TLR4) 0.1 ug/mL,1.06
same,NF-kB SEAP reporter activity,RAW-Dual [3]; [4],0.394
same,NF-kB SEAP reporter activity,RAW-Dual [3]; [5],0.659
same,NF-kB SEAP reporter activity,RAW-Dual [3]; [6],0.641
CCn1c2ccccc2c2cc(-n3nncc3-c3ccccc3)ccc21,NF-kB SEAP reporter activity,RAW-Dual [2]; [7],1.66
same,NF-kB SEAP reporter activity,RAW-Dual [2]; [8],2.14
CCn1c2ccccc2c2cc(CNCc3ccccc3OC)ccc21.Cl,NF-kB SEAP reporter activity,"RAW-Dual [2]; cytotoxicity flag (confluency mask): cytotoxic (confluency <70% of control), agonist: Imiquimod (TLR7) […]",1.22
same,NF-kB SEAP reporter activity,"RAW-Dual [2]; cytotoxicity flag (confluency mask): cytotoxic (confluency <70% of control), agonist: MPLA (TLR4) […]",1.37
CC(=O)N1CCN(c2ccc(NC(=O)Cc3cnc(-c4ccnc(F)c4)c(C)c3)nc2)CC1,NF-kB SEAP reporter activity,RAW-Dual [2]; [7],0.874
same,NF-kB SEAP reporter activity,RAW-Dual [2]; [8],1
CC(=O)N1CCN(c2ccc(NC(=O)Cc3cnc(-c4ccnc(F)c4)c(C)c3)nc2)CC1 (library stock concentration (final ~1000-fold dilution): 10 mM),NF-kB SEAP reporter activity,RAW-Dual [1]; agonist: LPS (TLR4) 0.1 ug/mL,0.956
same,NF-kB SEAP reporter activity,RAW-Dual [1]; [4],0.965
same,NF-kB SEAP reporter activity,RAW-Dual [1]; [5],0.991
same,NF-kB SEAP reporter activity,RAW-Dual [1]; [6],1.03
